Hit rate of the full screen: of about 65,000 compounds, about 2,100 (3.2%) showed an effect of 50% or more. The median lay at about -52%. The list comes from a sample in which strong results are over-represented; it also holds similar structures and randomly drawn compounds.

The test system of the experiment is Plasmodium falciparum. As to the kind of experiment: Screen against P. falciparum Asexual Blood Stage (ABS), at 5uM. It counts as functional, Dd2. The conditions noted are these: tested at 5 uM.
Turning to `Cc1ccc(C(=O)N2C[C@@H]3OCCN(C(C)C)[C@@H]3C2)cn1`, the INHIBITION was -18.4%.
In the case of `COc1cccc([C@@H]2CCN(Cc3[nH]nc(C)c3Cl)C[C@H]2O)c1`, the INHIBITION is given as -12.4%.
Next, `COCCN1C[C@@H]2[C@@H](OC)CCN(S(=O)(=O)c3cccnc3)[C@@H]2C1`: -22.8%; `O=C(Nc1cccnc1)[C@H]1C[C@@H]2CCN(Cc3nccs3)C[C@@H]2O1`: -177%; `CN(C)C(=O)CN1CCCC2(CCN(c3ccc(C#N)cn3)C2)C1` (stereo not given): -51.1%.
As to `Cc1ccc(N2CC[C@@H]3[C@@H]2CCN3Cc2ccsc2)nn1`, the INHIBITION is listed as -103%.
Next, `COc1cc(C(C)NCc2ncccc2C)ccc1SC(F)F` (stereo not given): 75.7%; `COc1ccc2ncn(Cc3ncc[nH]3)c(=O)c2c1`: -84.2%.
`O=C(Cc1ccccc1)N1CCC2(CCN2Cc2ccc(F)cc2)C1` (stereo not given): the INHIBITION is on record as -12.1%.
`CCc1nc(-c2ccc(NC(=O)N3CCC4(CC3)OCCO4)cc2)no1`: the INHIBITION is on record as 30.5%.
`c1ccc(Cn2cccn2)c(CN2CCC3(CCCNC3)C2)c1` (stereo not given): the INHIBITION was 85%.
Take `CN1C(=O)C2(CCN(CC3CC3)CC2)c2ccccc21`: the INHIBITION is listed as 25.6%.
Regarding `CCNC(=O)CN1CCSC2(CCCCC2)C1`, the INHIBITION is recorded as -49.4%.
As to `O=C(c1cccc(-n2cnnn2)c1)N1CCC2(CC1)OCCO2`, the INHIBITION is recorded as -24.5%.
On to `Cc1ccsc1CN1C[C@@H]2CN(Cc3cccnc3)CCO[C@@H]2C1`, for which the INHIBITION is listed as -28.4%.
On to `COc1cccc(C2SCC(=O)Nc3ccsc32)c1` (stereo not given), for which the INHIBITION is -108%.
Next, `O=C1[C@@H]2CCN(C3CCC3)C[C@@H]2OCCN1Cc1ccncc1`: -35.3%; `c1ccc(C(Cn2cnnc2)N2CCOCC2)nc1` (stereo not given): -29.3%.
For the compound `CCS(=O)(=O)N1CC[C@H](OC)[C@H]2CN(Cc3ccncc3)C[C@H]21`, the INHIBITION is -64.4%.
Take `CCCN1CCC2(Cc3ccccc3NC2=O)C1` (stereo not given): the INHIBITION is reported as -3.59%.
As for `Cc1noc(C)c1C(=O)N1CCOC2(COCCN(C(C)C)C2)C1` (stereo not given), the INHIBITION was -57.3%.
Next, `COc1ccc(-c2ccccc2CCN)c(OC)c1OC`: 81.8%; `CC(C)n1ccnc1C1CCCN(c2ccnc3ccccc23)C1` (stereo not given): 84%; `Cc1cc(C2CCC2)nc(NCCC23CCCN2CCC3)n1`: 12.6%.
With `CC(C)Nc1ccnc(N2Cc3cnc(C(C)(C)C)nc3C2)n1`, the INHIBITION turned out to be 50.1%.
Next, `CN1CCCCC1c1ncc2c(n1)CCN(Cc1ccc(F)cc1)C2` (stereo not given): 86.4%.
Next, `Cc1oc(-c2ccco2)nc1CC(=O)N1CCN(CC(C)O)CC1` (stereo not given): -65.7%; `Cc1ccc(CC(=O)N2CCN(C(C)c3ccccc3F)CC2)cn1` (stereo not given): -146%; `CC(C)NC(=O)N1CCOC2(CCCNC2)C1` (stereo not given): -67.8%.
As to `COc1cc(CNCC(O)c2cccc(F)c2)cc2c1OCO2` (stereo not given), the INHIBITION was 92.4%.
Next, `COc1cccc(CNCc2cccc(Cl)c2)c1O`: 85.2%; `Cc1n[nH]c2c1C(c1cnn(C)c1)SCC(=O)N2` (stereo not given): -51.7%.
In the case of `CC(C)(C)n1ncc2c1NC(=O)CSC2c1ccc2c(c1)OCO2` (stereo not given), the INHIBITION was -138%.
Consider `Cc1n[nH]c2c1C(c1ccc(F)cc1)SCC(=O)N2` (stereo not given), for which the INHIBITION was -4.37%.
For `O=c1[nH]cnc2[nH]c(N3CCNCC3)nc12`, the INHIBITION is on record as -168%.
Next, `Cc1ccc(CN2C[C@@H]3CCN(Cc4ccncc4)C(=O)[C@H]3C2)s1`: -13.4%; `O=C(Cc1ccccc1F)N1CCN(Cc2noc(C3CC3)n2)CC1`: -69%.
In the case of `CCCC(=O)NS(=O)(=O)c1ccc(C#N)c(C(F)(F)F)c1`, the INHIBITION is -56%.
Next, `Fc1cnc(N2CCCC3(CN(Cc4cccs4)CCO3)C2)nc1` (stereo not given): -78.4%; `O[C@]12CCNC[C@H]1CN(c1nccc3ccccc13)CC2`: -5.03%; `CN1CCC2(CC1)CN(Cc1ccc(C3CCCCO3)o1)CCCN2C` (stereo not given): 81.1%.
Regarding `CN1C(Cn2cccn2)C[C@@H]2CN(Cc3ccccn3)CC[C@@H]21` (stereo not given in full), the INHIBITION is recorded as 41.6%.
Next, `COc1c(C)cnc(CN2CCC(N(C)C(C)C(N)=O)CC2)c1C` (stereo not given): 78.2%.
Next, `Cc1cc(CN2C[C@@H]3COC[C@]3(COCC(=O)N(C)C)C2)no1`: -23%; `Cc1cccc(CN2C(=O)C[C@H]3[C@@H]2CCN3Cc2ccco2)n1`: 13.4%.
Next, `CCN1C[C@@H]2CN(Cc3cccs3)C[C@@H]2C1=O`: 37.6%; `NC1CCc2nc(-c3ccncc3)nc(Nc3cccc(F)c3)c2C1` (stereo not given): 84.2%; `CN(C)CCN1C(=O)CCCC12CCCN(Cc1cccs1)C2` (stereo not given): 73.5%.
With `CC(C)c1nccc([C@H]2C[C@@H]3CCN(Cc4ccco4)C[C@H]3O2)n1`, the INHIBITION is on record as -19.7%.
Next, `CCC(C)(C)n1nnnc1C(c1cccs1)N1CCc2ccccc2C1` (stereo not given): 73.9%.

(Values after ChEMBL document CHEMBL4513216, “Probing the Open Global Health Chemical Diversity Library for Multistage-Active Starting Points for Next-Generation Antimalarials” (ACS Infect Dis, 2020).)
